# Data published in PubChem BioAssay AID623870 (Broad Institute, 2012).
# The campaign covered roughly 390,000 compounds. About 2,600 (0.67%) were called active. Only a selection was taken, and actives are over-represented in it overall. Unmarked numbers belong to inactive results.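 How the source made its calls: active means mean inhibition of replicates at least 50% and at least half of replicates each reaching 50%; inconclusive means half or more replicates reach 50% but mean below 50%; inactive means the rest.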
# Biological target: Transforming acidic coiled-coil-containing protein 3 (Homo sapiens) (UniProt Q9Y6A5)
# Assay: disruptors of ARNT/TACC3 protein interaction, primary screen, biochemical, AlphaScreen, single concentration (AID 623870);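 further: 0% = complete ARNT plus TACC3 wells and 100% = ARNT alone without TACC3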
# Conditions: AlphaScreen His-ARNT PAS-B/GST-TACC3 binding, luminescence; at 9.99 µM; active compounds read high; TACC3 fragment carries E629A point mutation
row,Compound,inhibition
1,O=C(CN1C(=O)C2C3C=CC(C3)C2C1=O)Nc1nc(-c2ccccn2)cs1 (centres undefined),73.4% (active)
2,NS(=O)(=O)c1ccc(CNC(=O)c2cnccn2)cc1,6.45%
3,Cc1c(NC(=O)C(=O)N/N=C/c2cccs2)c(=O)n(-c2ccccc2)n1C,4.89%
4,C[C@H]1CN([C@@H](C)CO)C(=O)c2cc(NC(=O)Nc3ccc4c(c3)OCO4)ccc2O[C@@H]1CN(C)Cc1ccc(Oc2ccccc2)cc1,28.7%
5,CN1C[C@H]2[C@@H](c3ccccc31)[C@@H](CO)N2Cc1ccccc1,2.13%
6,Cc1c(CC(=O)NCC(=O)NCC(=O)O)c(=O)oc2cc3oc4c(c3cc12)CCCC4,50.6% (active)
7,O=C(c1ccccc1)c1cccn1CC(=O)N1CCN(c2ccc(F)cc2)CC1,1.56%
8,Cn1c(=O)c2c(nc(N/N=C/c3cccs3)n2Cc2ccc(Br)cc2)n(C)c1=O,12.7%
9,CNC[C@@H]1Oc2ccc(NC(=O)CCC(F)(F)F)cc2C(=O)N([C@@H](C)CO)C[C@@H]1C,-4.46%
10,Cc1ccc(NC(=O)C2CC2c2ccccc2)cc1 (centres undefined),-4.03%
11,Cc1cccc(NC(=S)N(CCN(C)C)C(C)c2ccco2)c1 (centres undefined),-28.1%
12,CCCC#Cc1ccc2c(c1)O[C@@H](CN(C)S(=O)(=O)c1cccc(OC)c1)[C@H](C)CN([C@@H](C)CO)S2(=O)=O,4.74%
13,CCc1cc(=O)oc2c(C)c(OCC(=O)NCCN3CCOCC3)ccc12,-0.887%
14,CC[C@]1(O)CC2CN(CCc3c([nH]c4ccccc34)[C@@](C(=O)OC)(c3cc4c(cc3OC)N(C=O)[C@H]3[C@@](O)(C(=O)OC)[C@H](OC(C)=O)[C@]5(CC)C=CCN6CC[C@]43[C@@H]65)C2)C1 (some centres undefined),52.9% (active)
15,COc1ccc(-c2ccc3c(c2)[C@H]2[C@H](CCN2S(=O)(=O)c2ccccc2F)[C@H](CO)N3)cc1,-0.779%
16,O=C(Nc1nnc(C2=COCCO2)o1)c1ccc([N+](=O)[O-])s1,32.6%
17,C[C@@H]1CN([C@@H](C)CO)C(=O)Cc2cc(NC(=O)Nc3ccc(F)cc3)ccc2O[C@@H]1CN(C)C(=O)NC1CCCCC1,0.811%
18,Cc1noc(C)c1NC(=O)Nc1cccc2c1O[C@H](CN(C)C(=O)Nc1c(C)noc1C)[C@@H](C)CN([C@@H](C)CO)C2=O,2.88%
19,CC(C(=O)Nc1ccc(O)c(C(=O)O)c1)N1C(=O)/C(=C/c2cccs2)SC1=S (centres undefined),55.9% (active)
20,COC(=O)[C@@H]1CCCN1C(=O)c1cc(COc2cccc3cccnc23)on1,6.38%
21,O=C(N[C@@H]1CC[C@H](CCn2cc(-c3ccccc3)nn2)O[C@H]1CO)c1cnccn1,4.06%
22,O=C(COC(=O)c1ccc([N+](=O)[O-])o1)NC12CC3CC(CC(C3)C1)C2,31.3% (active)
23,CN(c1ccc(C(=O)N2CCc3ccccc3C2)cc1)S(C)(=O)=O,54% (active)

row,Compound,inhibition
1,CC(c1ccccn1)N(CCN(C)C)C(=S)Nc1ccccc1F (centres undefined),56.1% (active)
2,CC(C)NC(=O)Nc1ccc2c(c1)CC(=O)N([C@@H](C)CO)C[C@@H](C)[C@H](CN(C)CC1CC1)O2,-5.56%
3,O=C(NC[C@@H]1[C@@H](c2ccccc2)[C@H](CO)N1C(=O)C1CCC1)NC1CCCC1,-6.78%
4,COc1ccccc1Nc1nc(N)nc(CSC(=S)N2CCOCC2)n1,0.944%
5,CO[C@H]1CN(C)C(=O)c2ccc(NC(C)=O)cc2OC[C@@H](C)N(C(=O)c2ccncc2)C[C@@H]1C,34.9%
6,C[C@@H]1CCCCO[C@H](CN(C)Cc2ccc(Cl)c(Cl)c2)[C@H](C)CN([C@@H](C)CO)C(=O)c2cc(NC(=O)C3CCCCC3)ccc2O1,-6.84%
7,Cc1cc(F)ccc1S(=O)(=O)N1CCCOC1CNC(=O)C(=O)NCCC1=CCCCC1 (centres undefined),3.52%
8,COc1ccc(S(=O)(=O)N(C)C[C@H]2OCCCC[C@@H](C)Oc3ccc(NC(=O)CCC(F)(F)F)cc3C(=O)N([C@@H](C)CO)C[C@H]2C)cc1,-1.27%
9,CCNC(=O)C[C@H]1CC[C@@H](NC(=O)C2CCOCC2)[C@@H](CO)O1,-5.26%
10,O=C(NCCCn1ccnc1)C(=O)NCC1OCCN1S(=O)(=O)c1cc(F)ccc1F (centres undefined),60.2% (active)
11,C[C@H]1CN([C@@H](C)CO)C(=O)c2cc(C#Cc3ccccc3F)cnc2O[C@H]1CN(C)C,-2.77%
12,C/C=C/c1cnc2c(c1)C(=O)N([C@H](C)CO)C[C@H](C)[C@@H](CN(C)S(=O)(=O)c1ccccc1F)O2,-4.04%
13,O=C(NCc1cccnc1)c1nc(-c2cccs2)no1,-5.94%
14,CO[C@@H]1CN(C)C(=O)c2ccc(NC(=O)NC(C)C)cc2OC[C@@H](C)N(C(=O)NC(C)C)C[C@H]1C,-3.87%
15,Cc1[nH]n(-c2cccc(Cl)c2)c(=O)c1/C=N/n1c(C)nc2ccccc2c1=O,46.7% (active)
16,COc1ccc(C#Cc2cnc3c(c2)C(=O)N([C@H](C)CO)C[C@H](C)[C@H](CN(C)C(=O)CC2CC2)O3)cc1,3.95%
17,O=C(NC[C@@H]1[C@@H](c2ccccc2)[C@H](CO)N1C(=O)Cc1cccnc1)C1CC1,-0.188%
18,O=C(CSc1ccc(-c2ccc(-n3cccn3)cc2)nn1)Nc1ccc([N+](=O)[O-])cc1,-19.4%
19,Cc1ccsc1/C=N/NC(=O)Cc1cc(=O)[nH][nH]1,1.12%
20,CN(C)C(=O)C[C@@H]1CC[C@@H](NS(=O)(=O)c2ccccc2)[C@H](CO)O1,1.05%
21,CNC(=O)C(=O)N/N=C/c1ccccn1,57.1% (active)
22,O=C(Nc1ccc(S(=O)(=O)N2CCOCC2)cc1)c1ccc2ncsc2c1,8.14%
23,Cc1ccc(S(=O)(=O)N2C[C@@H](O)COC[C@@H]3O[C@@H](CC(=O)N[C@H]4CCN(Cc5ccccc5)C4)CC[C@H]32)cc1,-6.23%

row,Compound,inhibition
1,C[C@H](CO)N1C[C@H](C)[C@@H](CN(C)C)OCCCC[C@H](C)Oc2ccc(NC(=O)C3CCCCC3)cc2C1=O,-2.97%
2,CCc1cccc(NC(=O)COC(=O)c2cc(=O)c3ccccc3o2)c1,-1.51%
3,CC=Cc1ccc2n(c1=O)C[C@@H]1[C@@H](CO)[C@H](C(=O)NCC)[C@H]2N1CCC(F)(F)F (mixture of isomers),-2.83%
4,CC[C@]1(O)C[C@@H]2CN(CCc3c([nH]c4ccccc34)[C@@](C(=O)OC)(c3cc4c(cc3OC)N(C)[C@H]3[C@@](O)(C(=O)OC)[C@H](OC(C)=O)[C@]5(CC)C=CCN6CC[C@]43[C@@H]65)C2)C1,16%
5,C[C@@H]1CN([C@@H](C)CO)C(=O)CCCn2cc(nn2)CO[C@H]1CN(C)C(=O)Nc1ccc(N2CCCCC2)cc1,4.48%
6,C[C@@H]1CN([C@@H](C)CO)C(=O)c2cc(NC(=O)Cc3ccccc3)ccc2O[C@@H](C)CCCCO[C@H]1CN(C)C(=O)Nc1cccc2ccccc12,1%
7,CNC[C@H]1Oc2cc(C#Cc3ccccn3)ccc2S(=O)(=O)N([C@H](C)CO)C[C@@H]1C,47.7% (active)
8,Cn1c(N)c(C(=O)COC(=O)c2cnc(Cl)c(Cl)c2)c(=O)n(C)c1=O,45.8% (active)
9,Cc1ccccc1NC(=O)CSc1ccc2nnc(-c3ccccn3)n2n1,48% (active)
10,Cc1cccc(-c2ccc([C@@H]3[C@@H](CO)N4CCCCN(S(=O)(=O)c5cccs5)C[C@H]34)cc2)c1,14.3%
11,CCC(CC)c1nnc(NC(=O)C2=COCCO2)s1,-6.14%
12,CC(NC(=O)c1ccco1)C(=O)Nc1nc(-c2ccccn2)cs1 (centres undefined),65.4% (active)
13,C[C@@H]1CN([C@H](C)CO)C(=O)c2cc(NC(=O)Cc3cn(C)c4ccccc34)ccc2O[C@@H]1CN(C)S(=O)(=O)c1cccs1,-11.1%
14,CCC(=O)Nc1ccc2c(c1)C(=O)N(C)[C@@H]1CC[C@@H](CC(=O)NCCN3CCCCC3)O[C@@H]1CO2,-4.58%
15,Cc1ccc(CC2CC(=O)N(c3nc(C)cc(C)n3)C2=O)cc1 (centres undefined),-8.57%
16,CCCN1[C@@H]2c3ccc(-c4ccccc4OC)c(=O)n3C[C@H]1[C@H](CO)[C@H]2C(=O)NCc1ccccn1,-0.436%
17,Cc1cc(C(=O)Nc2ccc3c(c2)C(=O)N(C)[C@@H]2CC[C@H](CC(=O)NC4CCCC4)O[C@@H]2CO3)no1,-1.61%
18,CN1CCN(C(=O)C[C@H]2CC[C@H]3[C@H](COc4ccc(NC(=O)C5CC5)cc4C(=O)N3C)O2)CC1,-1.07%
19,CCN(C[C@H]1[C@H](c2ccc(-c3ccccc3)cc2)[C@H](CO)N1CC1CC1)C(C)=O,2.62%
20,C[C@@H](O)C#Cc1cnc2c(c1)C(=O)N([C@@H](C)CO)C[C@H](C)[C@H](CN(C)Cc1cncnc1)O2,-0.882%
21,CCN1CCN(C(c2cccnc2)c2cc(Cl)c3cccnc3c2O)CC1 (centres undefined),55.4% (active)
22,COc1ccc(S(=O)(=O)N(C)C[C@H]2Oc3ccc(NC(=O)CCC(F)(F)F)cc3CC(=O)N([C@H](C)CO)C[C@@H]2C)cc1,14.1%
23,COC(=O)C[C@H]1C[C@H]2c3cc(NC(=O)NC4CCCCC4)ccc3O[C@H]2[C@H](CO)O1,-2.98%
